Laboratory results: PubChem BioAssay AID2147 (National Center for Advancing Translational Sciences (NCATS), 2009)
About 3,600 (1.6%) of roughly 230,000 compounds were called active. Not shown: some 15% with an inconclusive outcome. Calls come from the whole dose curve; as a rule, active = well fitted inhibition curve with a large enough effect (not every such curve was filed as active); inconclusive = small, poorly fitted or top-dose-only effect, or another doubt; inactive = no such curve, though single readings can be large or run the other way. The list comes from a sample in which actives are over-represented; it also holds similar structures and randomly drawn compounds.

Each compound was assayed against Lysine-specific demethylase 4E (Homo sapiens) (UniProt B2RXH2) (assay: qHTS Assay for Inhibitors of Human Jumonji Domain Containing 2E (JMJD2E)). Details: JMJD2E catalytic domain, FDH-coupled NADH fluorescence (FDH is formaldehyde dehydrogenase); series mostly up to 57.1 µM; activity change, negative = inhibition: at the top concentration.
Note: nearly all actives have a fitted effect of over 50% in size.
Potency is the fitted concentration of half-maximal effect.
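Throughout, for activity change, negative = inhibition: 0% = wells with enzyme and -100% = buffer wells without enzyme.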

Sequence of Lysine-specific demethylase 4E (Homo sapiens) (B2RXH2 1-337 limits assumed): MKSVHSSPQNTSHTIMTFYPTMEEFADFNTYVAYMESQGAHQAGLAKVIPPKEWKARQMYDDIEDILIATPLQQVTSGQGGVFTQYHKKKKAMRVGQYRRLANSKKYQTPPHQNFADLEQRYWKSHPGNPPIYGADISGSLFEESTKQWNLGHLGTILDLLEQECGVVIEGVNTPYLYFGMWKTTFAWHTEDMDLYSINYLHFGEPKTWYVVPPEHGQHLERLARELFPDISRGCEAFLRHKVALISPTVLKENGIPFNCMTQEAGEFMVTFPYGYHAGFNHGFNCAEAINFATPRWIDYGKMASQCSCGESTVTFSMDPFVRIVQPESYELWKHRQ

SMILES | activity change, negative = inhibition | Potency
NCCCCCC(=O)N/N=C/c1ccc2nccnc2c1 | -4.08% (inactive) | –
NC(=O)C1=C[C@H](c2csc3ccccc23)C[C@H](OCc2ccc(CO)cc2)O1 | -6.28% (inactive) | –
C=CCN(C(=O)Nc1ccc2c(c1)nc(C)n2C)c1ccccc1 | 1.69% (inactive) | –
CCc1c(C)[nH]c(=S)c(C#N)c1C | – | 20 µM (active)
S=c1[nH]nc(Nc2ccccc2)s1 | – | 17.8 µM (active)
Cc1cc(C)nc(S/C=C/C(=O)c2ccccc2)n1 | 10% (inactive) | –
O=c1c(O)c(Br)ccc2c(Br)c(O)c(O)c(O)c12 | – | 7.08 µM (active)
O=C(NNC(=S)NC(=O)c1cn(-c2ccccc2)nc1-c1ccccc1)c1ccncc1 | – | 14.1 µM (active)
Cc1c([N+](=O)[O-])c(N)nn1C | 5.36% (inactive) | –
O=C(N/N=C/c1ccccc1O)/C(=C/c1ccccc1)CCO | – | 20 µM (active)
CC#CC[N+](C)(C)CCCCCC | 8.38% (inactive) | –
Oc1cc2c(cc1O)CN(C(=S)NCCc1ccc(Cl)cc1)CCC2 | – | 28.2 µM (active)
O=c1nc2s/c(=C\c3ccco3)c(=O)n2nc1Cc1ccccc1 | – | 15.8 µM (active)
CN1CCN(c2ncc3c(n2)CC(c2ccccc2F)CC3=O)CC1 (stereo not drawn) | 8.1% (inactive) | –
CCCCCCCC(=O)OC(CN1CCCCCC1)CN1CCCC1=O (stereo not drawn) | 1.81% (inactive) | –
COc1ccc(OC)c(NC(=O)CN(Cc2ccc(Cl)cc2)S(C)(=O)=O)c1 | 1.48% (inactive) | –
O=C(CSc1nc(O)c(Cc2ccccc2)c(=O)[nH]1)Nc1nc2c(s1)CCCC2 | 8.09% (inactive) | –
O=c1c2ccccc2c(-c2ccccc2)nn1Cc1ccccc1 | -8.38% (inactive) | –
CCOc1ccc(NC(=O)CCC(=O)N/N=C/c2ccc([N+](=O)[O-])s2)cc1 | -2.83% (inactive) | –
c1ccc(-c2nnc(N3CCOCC3)c3ccccc23)cc1 | -2.56% (inactive) | –
c1cnn(-c2cc(N3CCOCC3)ncn2)c1 | -0.0538% (inactive) | –
Cn1c(SCC(=O)N/N=C/c2ccc(O)c(O)c2)nc2ccccc21 | – | 25.1 µM (active)

SMILES | activity change, negative = inhibition | Potency
N/C(=N\OC(=O)Nc1ccccc1)c1ccno1 | -3.04% (inactive) | –
COc1ccc(CCC(=O)c2c(O)cc(OC3OC(CO)C(O)C(O)C3O[C@@H]3OC(C)C(O)C(O)C3O)cc2O)cc1O (stereo partly drawn) | -3.34% (inactive) | –
COc1ccc(C2C(C#N)=C(/N=C/N3CCOCC3)OC3=C2C(=O)CC(C)(C)C3)cc1OC (stereo not drawn) | 9.69% (inactive) | –
O=[N+]([O-])c1ccc(C=Nc2ccc(Cl)cc2Cl)s1 | – | 22.4 µM (active)
CC(OC(=O)c1ccc(NS(=O)(=O)c2ccc3[nH]c(=O)[nH]c3c2)cc1)C(=O)Nc1cccc(Cl)c1Cl (stereo not drawn) | -4.34% (inactive) | –
CCc1ccc[n+](-c2nc([O-])sc2C=O)c1 | 1.47% (inactive) | –
CC(C)(C)C(=O)Nc1c(Br)c(C2CC2)nn1-c1ccccc1 | 3.79% (inactive) | –
O=C(CCCN1C(=O)/C(=C\c2ccccc2)SC1=S)Nc1ccccc1O | 0.574% (inactive) | –
Cc1nc(N)sc1N=Nc1c(C)n(C)n(-c2ccccc2)c1=O | -9.39% (inactive) | –
C/C(=C\c1ccco1)CN1CCC(N2CCC(C(=O)N3CCOCC3)CC2)CC1 | 0.474% (inactive) | –
CCn1cc(CN2CCCC(CNS(=O)(=O)Cc3ccccc3)C2)cn1 (stereo not drawn) | -1.97% (inactive) | –
CC1(C)CC(=O)C(N=Nc2c(F)cccc2F)=C(O)C1 | -0.664% (inactive) | –
O=C(NCc1nnc(SCC(=O)N2CCC(Cc3ccccc3)CC2)o1)c1ccco1 | 6.12% (inactive) | –
CCN(CC)c1ccc(/C=N/NC(=O)c2cnccn2)c(O)c1 | – | 10 µM (active)
COc1cccc(/C=N\NC(=O)C2=NNC(=O)C2C)c1O (stereo not drawn) | – | 7.08 µM (active)
CCOC(=O)c1ccc(N2C(=O)CC(Sc3nc(O)c(CC)c(=O)[nH]3)C2=O)cc1 (stereo not drawn) | 8.88% (inactive) | –
O=c1cnnc(Nc2ccccc2)[nH]1 | 3.57% (inactive) | –
Nc1nc(Sc2ncccc2[N+](=O)[O-])n[nH]1 | 2.63% (inactive) | –
CCN(CC)CCN1C(=O)C(=O)/C(=C(/O)c2ccccc2)C1c1ccccc1F (stereo not drawn) | -9.65% (inactive) | –
COc1cccc([C@@H]2Oc3ccc(Br)cc3C(=O)[C@H]2OC(=O)NCCc2ccc(OC)c(OC)c2)c1 | – | 14.1 µM (active)
CCOC(=O)c1cn[nH]c1NC(=S)Nc1ccccc1 | -9.9% (inactive) | –
O=C(Cn1nnc(N2CCCCC2)n1)c1ccc(Cl)c(Cl)c1 | 1.01% (inactive) | –

SMILES | activity change, negative = inhibition | Potency
CCOCCCNCc1cc(Br)ccc1OCC | -8.97% (inactive) | –
CCC(C)(C)NC(=O)C1c2ccccc2Oc2ccccc21 | 9.54% (inactive) | –
Cn1nc(C(F)(F)F)cc1C(=O)O | -0.937% (inactive) | –
CCNC(=O)CC1C(=O)N(c2ccc(OC)cc2)C(=S)N1CCc1ccncc1 (stereo not drawn) | -7.56% (inactive) | –
CCn1cc(C(=O)NCC2CCCO2)c(=O)c2cc(S(=O)(=O)N3CCCCC3)ccc21 (stereo not drawn) | -1.81% (inactive) | –
CCCN(C/C=C\I)[C@@H]1CCc2cccc(O)c2C1 | – | 28.2 µM (active)
Cc1ccc(/C=N/NC(=O)CSc2nc3ccccc3o2)cc1 | 1.12% (inactive) | –
Cc1ccc(/C=N/NC(=S)Nc2cccc(S(=O)(=O)N(C)C)c2)o1 | 2.81% (inactive) | –
O=C(CSc1nc2ccccc2o1)N/N=C/c1ccccc1C(=O)O | 4.12% (inactive) | –
Cc1c(CCOC(=O)c2cc([N+](=O)[O-])ccc2Cl)sc[n+]1CCCCS(=O)(=O)[O-] | 9.22% (inactive) | –
O=C(c1cccnc1)N(c1cc2sc(=O)oc2c2ccccc12)S(=O)(=O)c1ccccc1 | – | 14.1 µM (active)
CCN(CC)CC1(O)CCN(C(=O)c2ccc(Cl)c(Cl)c2)CC1 | -3.78% (inactive) | –
CC(=O)Nc1ccc(NC(=O)CSc2ncnc3c2cnn3Cc2ccccc2)cc1 | 0.598% (inactive) | –
O=C1CC(Sc2ncn[nH]2)C(=O)N1c1ccccc1 (stereo not drawn) | – | 2.24 µM (active)
CC1CC(C)(C)n2c(O)c(N=NC(N)=S)c3cccc1c32 (stereo not drawn) | 8.14% (inactive) | –
CCOc1ccc(/C=N/NC(=O)CSc2ccccn2)cc1O | -4.84% (inactive) | –
O=C(NC1CC1)C1=C[C@H](c2c[nH]c3ccccc23)C[C@H](OCc2ccc(CO)cc2)O1 | 1.29% (inactive) | –
CCCCc1nc2ccccc2c(=O)n1NC(=O)c1c(O)c2cccc3c2n(c1=O)CC3 | 12.9% (inactive) | –
COc1cccc(N2C(=O)CC(N3CCc4ccccc4C3)C2=O)c1 (stereo not drawn) | -5.44% (inactive) | –
CCOc1ccccc1N=C1NC(=O)CS1 | 2.61% (inactive) | –
Cc1nnc(N/N=C/c2ccccn2)[nH]c1=O | – | 7.94 µM (active)
O=C(N/N=C/c1ccc(O)c(O)c1)C1c2ccccc2Oc2ccccc21 | – | 14.1 µM (active)

SMILES | activity change, negative = inhibition | Potency
CCc1nc(C)cn1S(=O)(=O)c1cc([N+](=O)[O-])ccc1Cl | 6.08% (inactive) | –
O=C(Nc1ccc2c(c1)OCCO2)c1cnccn1 | 2.22% (inactive) | –
Cc1oc(C(N)=O)cc1COc1ccc(C(N)=O)cc1 | -2.19% (inactive) | –
CN(C)C(=O)c1cccn(Cc2cccc(C(F)(F)F)c2)c1=O | -5.47% (inactive) | –
CCOc1cccc(/C=N/NC(=S)NCCN2CCOCC2)c1O | – | 35.5 µM (active)
COc1ccc(/C(O)=C2/C(=O)C(=O)N(CCCN(C)C)C2c2ccccc2)cc1OC (stereo not drawn) | -12.7% (inactive) | –
COC(=O)C1=C(N)Oc2cc(C)[nH]c(=O)c2C1c1ccc(Cl)cc1 (stereo not drawn) | 8.59% (inactive) | –
Cn1c(SCC(=O)Nc2ccc(Cl)cc2)nc(O)cc1=O | 1.98% (inactive) | –
CCc1cc(CNC(=O)CC2C(=O)NCCN2Cc2ccccc2C(F)(F)F)on1 (stereo not drawn) | -22.1% (inactive) | –
COC(=O)C1=C(C)OC(N)=C(C#N)C1c1cc(OC)ccc1OC (stereo not drawn) | 2.33% (inactive) | –
CCOC(=O)N1CCN(c2c(NCCN3CCN(c4ccccc4F)CC3)c(=O)c2=O)CC1 | 2.57% (inactive) | –
CCOC(=O)N1CCN(C(=O)CSc2ccc(Cl)cc2)CC1 | -1.41% (inactive) | –
CCCN1C(=O)C(Cc2nc3ccccc3c(=O)n2-c2ccccc2)c2cc(C)ccc21 (stereo not drawn) | -3.33% (inactive) | –
Oc1ccc(-c2nnc(Nc3ccccc3)c3ccccc23)cc1 | 6.49% (inactive) | –
O=c1c2ccccc2nc(N/N=C/c2ccccc2)n1O | -8.4% (inactive) | –
CC(=O)Nc1ccc(/C=N/Nc2ccc(C(=O)c3c(C)cc4ccccn34)cc2[N+](=O)[O-])cc1 | -6.21% (inactive) | –
O=C(Nc1ccc(Cl)cc1)Nc1ccc(C(=O)N2CCOCC2)cc1 | 4.19% (inactive) | –
COc1ccc(C2CC(=O)c3c(O)cc(OC4OC(COC5OC(C)C(O)C(O)C5O)C(O)C(O)C4O)cc3O2)cc1O (stereo not drawn) | 2.92% (inactive) | –
CCn1c(SCC(=O)N/N=C/c2ccncc2)nc2ccccc21 | 3.37% (inactive) | –
O=C(CSc1ncn[nH]1)Nc1nc(-c2cccc([N+](=O)[O-])c2)cs1 | 14.6% (inactive) | –
Cc1ccc(CN2CCN(Cc3cn(C)nc3-c3ccccc3)CC2CCO)o1 (stereo not drawn) | -0.595% (inactive) | –
CCCCCc1nnc(NC(=O)c2ccc(=O)n(C)n2)s1 | 3.42% (inactive) | –

SMILES | activity change, negative = inhibition | Potency
O=C(COC(=O)c1c2c(nc3ccccc13)/C(=C\c1cccs1)CCC2)Nc1ccccc1Cl | -20.3% (inactive) | –
OCCC1CN(Cc2cnc(-c3ccccc3)s2)CCN1CCc1ccccc1 (stereo not drawn) | -7.27% (inactive) | –
COc1ccc(N(Cc2ccccc2)S(=O)(=O)c2cccc(C(=O)O)c2)cc1 | -0.26% (inactive) | –
COc1cccc(/C=N/NC(=O)c2[nH]nc3c2CCc2ccccc2-3)c1O | -6.09% (inactive) | –
Cc1nnc(N/N=C/c2cccs2)[nH]c1=O | -7.79% (inactive) | –
Oc1ccc(N=Cc2sc3ccccc3c2Cl)cc1 | – | 12.6 µM (active)
c1ccc(Nc2n[nH]nc2-c2ccccc2)cc1 | -1.65% (inactive) | –
CC1OC(OCC2OC(Oc3c(-c4ccc(O)c(O)c4)oc4cc(O)cc(O)c4c3=O)C(O)C(O)C2O)[C@@H](O)C(O)C1O (stereo partly drawn) | – | 7.08 µM (active)
CCOc1ccc(-c2nc(N)ncc2-c2ccccc2OC)c(O)c1 | 0.955% (inactive) | –
Cc1ccc(N2C(=O)CC(Sc3ncn[nH]3)C2=O)cc1 (stereo not drawn) | – | 2.51 µM (active)
Cc1nc2ccccc2n1CC(=O)N/N=C/c1cccnc1 | -7.57% (inactive) | –
CS(=O)(=O)c1ccc(Cl)c(NC(=O)Nc2ccccc2)c1 | 4.04% (inactive) | –
Cc1ccnc(Nc2nc3ccccc3s2)n1 | 1.18% (inactive) | –
COc1ccc(COCC(O)CN2CCC(C(N)=O)CC2)cc1 (stereo not drawn) | -0.742% (inactive) | –
O=C(NCc1ccco1)O[C@@H]1C(=O)c2cc(Br)ccc2O[C@H]1c1ccc2c(c1)OCO2 | 17.8% (inactive) | –
Cc1cc(C)c(C)c(S(=O)(=O)N[C@@H](C)C(=O)OC(C)C(=O)NC(N)=O)c1C (stereo partly drawn) | 11.9% (inactive) | –
CN(C(=O)CCn1c(=S)oc2ccccc21)C1CCCCC1 | 2.53% (inactive) | –
O=C(O)CC/C(=N\NC(=O)c1ccc(F)cc1)c1ccc(Br)cc1 | 26.4% (inactive) | –
CCC(C)NC(=O)C1c2ccccc2Oc2ccccc21 (stereo not drawn) | -12.8% (inactive) | –
O=C(c1cc(COc2c(F)cccc2F)on1)N1CCSCC1 | 4.11% (inactive) | –
